Experimental findings from PubChem BioAssay are described below.

For test [1], the system named is Human papillomavirus type 1a protein E7 (residues 44-93). Put plainly: small molecules binding HPV E7 44-93 – biochemical, small-molecule microarray, residues 44-93, 635 nm fluorescence, primary screen (AID 1108).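 Further: E7 fragment applied at 1 µg/mL in TBST for 1 h at 4 C; score combines spot fluorescence with its signal to noise ratio.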 To be noted: fluorescence 635 nm, higher = more signal.
A short description of test [2]: hepatitis C replication reporter changes, two-sided – Huh7 cells, luciferase reporter, HCV replication inhibitor project, primary screen (AID 1109).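 Further: huh7 hepatoma cells harbouring a luciferase neomycin HCV replicon reporter; luciferase luminescence as measure of HCV replicon replication; test concentration not given here.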 To be noted: Huh7 HCV replicon luciferase reporter, 48 h; higher = more signal. (In general: A reporter such as luciferase makes a cellular process visible.)
In test [3] the target is Left-right determination factor 2 (Homo sapiens) (UniProt O00292). Put plainly: small molecules binding LEFTY2 protein – biochemical, small-molecule microarray, 635 nm fluorescence scan, primary screen (AID 1110). Particulars: higher = more signal.
The target in test [4] is Calmodulin-1 (Homo sapiens) (UniProt P0DP23). Put plainly: small molecules binding calmodulin-1 with EGTA – biochemical, small-molecule microarray, Cy5-labelled CALM1, profiling panel (AID 1111).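 Further: labelled calmodulin applied in Tris saline Tween buffer holding calcium plus EGTA and DTT.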 Particulars: Cy5-CALM1 binding fluorescence, higher = more signal.
The target is the same in test [5]. Put plainly: small molecules binding Ca-loaded calmodulin-1 – biochemical, small-molecule microarray, Cy5-labelled CALM1, plus calcium, artefact control for SMM control-protein annotation, profiling panel (AID 1112).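 Further: score merges spot fluorescence with signal to noise from triplicate slides.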 To be noted: Cy5-CALM1 binding fluorescence, higher = more signal.
The nature of test [6]: probe aWnt5a binding to arrayed compounds – biochemical, biotinylated probe, 635/667 nm fluorescence, primary screen (AID 1113).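 Further: score merges 667 nm fluorescence intensity with signal-to-noise per printed feature.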 Particulars: small-molecule microarray, higher = more signal.
A short description of test [7]: probe aShh binding to arrayed compounds – biochemical, biotinylated probe, 635/667 nm fluorescence, primary screen (AID 1114).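 Further: probe is biotin-labelled aShh protein from a stem cell growth factor screen; measures binding of labelled protein to compounds printed on the slide; score merges feature fluorescence at 667 nm with signal-to-noise.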 Particulars: small-molecule microarray, higher = more signal.
The nature of test [8]: probe aNog binding to arrayed compounds – biochemical, biotinylated probe, 635/667 nm fluorescence, primary screen (AID 1115).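 Further: probe is biotinylated aNog protein used at 0.15 µg/mL for 1 h at 4 C; z-score combines 667 nm fluorescence of each spot with its signal to noise.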 To be noted: small-molecule microarray, higher = more signal.
For test [9], the target named is Torsin-1A-interacting protein 1 (Homo sapiens) (UniProt Q5JTV8). Put plainly: compound microarray binding of lysate hLAP1 – cell lysate, small-molecule microarray, COS7 lysate, 635/667 nm fluorescence, primary screen (AID 1116). Particulars: 635 nm fluorescence, higher = more signal.
The target of test [10] is Alpha-bungarotoxin (Bungarus multicinctus) (UniProt P60615). Description: compounds binding labelled alpha-BTX control protein – biochemical, small-molecule microarray, Alexa647 label, 635/667 nm fluorescence, artefact control for SMM control protein annotation, profiling panel (AID 1117). Particulars: alpha-BTX-A647 binding fluorescence, higher = more signal.
Sequence of Alpha-bungarotoxin (Bungarus multicinctus) (P60615 whole entry, looked up): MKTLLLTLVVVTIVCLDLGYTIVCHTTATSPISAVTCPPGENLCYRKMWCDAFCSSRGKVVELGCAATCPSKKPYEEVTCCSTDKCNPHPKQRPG

Sequence of Left-right determination factor 2 (Homo sapiens) (O00292 whole entry, looked up): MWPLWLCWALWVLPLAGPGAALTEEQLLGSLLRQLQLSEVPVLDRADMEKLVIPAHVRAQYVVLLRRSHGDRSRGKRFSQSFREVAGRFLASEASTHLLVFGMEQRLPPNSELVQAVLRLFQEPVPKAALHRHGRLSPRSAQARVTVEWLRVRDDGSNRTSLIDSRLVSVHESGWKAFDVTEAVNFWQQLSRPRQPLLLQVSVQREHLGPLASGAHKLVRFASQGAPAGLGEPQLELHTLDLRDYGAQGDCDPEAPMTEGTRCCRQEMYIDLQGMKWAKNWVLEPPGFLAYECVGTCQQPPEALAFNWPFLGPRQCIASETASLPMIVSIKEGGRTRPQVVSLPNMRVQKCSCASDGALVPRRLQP
Sequence of Torsin-1A-interacting protein 1 (Homo sapiens) (Q5JTV8 whole entry, looked up): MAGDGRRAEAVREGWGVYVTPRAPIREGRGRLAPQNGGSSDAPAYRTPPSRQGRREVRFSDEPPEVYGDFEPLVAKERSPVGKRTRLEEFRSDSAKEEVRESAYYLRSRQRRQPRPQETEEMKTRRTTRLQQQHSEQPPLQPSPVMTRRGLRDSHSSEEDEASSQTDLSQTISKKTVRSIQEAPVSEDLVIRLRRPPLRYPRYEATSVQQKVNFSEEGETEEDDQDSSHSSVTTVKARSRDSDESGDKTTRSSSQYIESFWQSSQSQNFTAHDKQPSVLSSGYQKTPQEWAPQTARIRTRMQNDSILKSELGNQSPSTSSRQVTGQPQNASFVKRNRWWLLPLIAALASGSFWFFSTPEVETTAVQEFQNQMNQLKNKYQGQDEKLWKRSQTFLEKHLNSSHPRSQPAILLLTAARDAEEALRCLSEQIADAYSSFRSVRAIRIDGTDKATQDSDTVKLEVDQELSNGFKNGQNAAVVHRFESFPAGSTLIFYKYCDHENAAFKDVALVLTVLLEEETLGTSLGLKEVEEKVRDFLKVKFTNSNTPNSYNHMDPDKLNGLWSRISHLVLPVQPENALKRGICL

In the case of `CC(C)(C)OC(=O)CC[C@@]1(C(=O)NCC(O)CO)N=C(c2ccc(OCCCO)cc2)O[C@@H]1c1ccccc1CN=[N+]=[N-]` (stereo not given in full), the composite z-score in test [1] is 1.11; in test [3], -0.222; in [4], 1.25; in [5] it was 0.311; in [6], -0.124; in test [7] it was 0.108. In addition, the results for the composite z-score in [8], in [9] and in test [10] were 0.72, 1.64 and 0.833, respectively. The compound also displayed a z-score in test [2] of -0.75.
With `COCCCNC(=O)[C@@H]1c2ccccc2C(=O)N(C(C)C)[C@H]1c1ccc(CO)cc1`, the composite z-score was -1.72 in test [1]; 0.0506 in [3]; 0.355 in [4]; 0.254 in [5]; -0.0828 in test [6]; -0.221 in test [7]. For the same compound, the figures for the composite z-score in [8], in test [9] and in test [10] were -0.1, 0.846 and 0.886, respectively. In [2], this compound yielded a z-score of -0.183.
Consider `CCCCC[C@H]1OC[C@@]23C=C(Br)[C@@H](CC12)[C@@]1(CO1)C3=O` (stereo not given in full), for which the composite z-score was 0.299 in test [1]; 0.058 in test [3]; -0.554 in test [4]; -1.31 in [5]; -0.16 in [6]; 0.0796 in test [7]. Besides, the composite z-score in test [8] is -0.183; in test [9], -0.574; in test [10], -0.284. The compound also returned a z-score in test [2] of -2.3.
Turning to `CCCC[C@@H](O)C1=C(COC)C[C@H]2C(=O)N(Cc3ccccc3)C(=O)[C@H]2[C@H]1CO`, the composite z-score in [1] was 0.34; in test [3], 0.568; in test [4] it was -0.37; in test [5], -0.359; in test [6] it was 0.0102; in test [7], -0.345. Also, the composite z-score in test [8] was determined as 0.116; in [9] it was 0.515; in test [10] it was 0.516. Also, in test [2], the z-score is -0.655.
On to `C=CC[C@@H](OC(=O)Nc1ccc(OC)cc1)c1ccc(O)c(F)c1`, for which the composite z-score in [1] was 0.954; in [3], -0.784; in [4], -0.976; in test [5] it was -0.427; in [6], -0.184; in test [7] it was 0.0141. The composite z-score in test [8] was -0.0602; in test [9], 1.55; in [10], -0.418. This compound registered a z-score in test [2] of -1.73.
As to `O=C1N(Cc2ccccc2)c2ccccc2C[C@]12N=C(c1ccc(OCCCO)cc1)O[C@@H]2c1ccccc1`, the composite z-score was 0.732 in [1]; 0.133 in test [3]; 0.51 in test [4]; -0.249 in test [5]; -0.0179 in test [6]; -0.332 in test [7]. In addition, the figures for the composite z-score in test [8], in test [9] and in test [10] were -0.356, -0.0883 and 0.743, respectively. The z-score in test [2] is -3.02.
On to `COc1cc(OC)c(C(O)C2C=CC3C(=O)N(Cc4ccccc4)C(=O)C3N2n2cnnc2)cc1Br` (stereo not given), for which the composite z-score is 1.36 in [1]; -0.6 in [3]; 0.181 in test [4]; 0.595 in test [5]; 0.0173 in test [6]; -0.131 in test [7]. Moreover, the values for the composite z-score in test [8], in test [9] and in [10] were 0.665, 0.781 and 0.871, respectively. In [2], this compound gave a z-score of -1.61.
As for `COc1cc(C(O)C2C=CC3C(=O)N(C)C(=O)C3N2Nc2ccccc2)cc(OC)c1OC` (stereo not given), the composite z-score in [1] was 0.1; in test [3], -0.129; in [4] it was 1.8; in test [5], 0.661; in [6], 0.233; in test [7], 0.0725. Also, the composite z-score worked out at 2.22 in [8], 1.3 in test [9] and 0.469 in [10]. The z-score in [2] was determined as 0.461.
`CC(=O)N1CC2(CC2)CC1c1ccccc1` (stereo not given): the composite z-score in test [1] was 0.753; in test [3], 0.171; in test [4], 0.107; in [5], 0.0916; in test [6], 1.19; in [7], -0.227. The results for the composite z-score in test [8], in test [9] and in test [10] were 2.15, 0.791 and -0.217, respectively. In addition, the z-score in test [2] is 0.677.
For the compound `CC(C)NC(=O)[C@@]1(C)c2ccccc2C(=O)N(Cc2ccc(OC(F)(F)F)cc2)[C@H]1c1ccc(CO)cc1`, the composite z-score in test [1] was 0.0959; in [3], -1.49; in [4] it was -0.43; in test [5], 0.495; in test [6], -0.124; in test [7], -0.0833. For the same compound, the figures for the composite z-score in [8], in test [9] and in [10] were -0.472, -0.284 and -0.94, respectively. Moreover, in test [2], the z-score was -0.706.
With `COC(=O)[C@@]1(Cc2ccc(F)cc2)[C@H]2c3cc(C(=O)N4CCCC4)n(CCc4c[nH]c5ccccc45)c3C[C@H]2CN1C(=O)c1ccccc1`, the composite z-score worked out at 1.42 in test [1]; 0.304 in test [3]; 1.45 in test [4]; 1.31 in test [5]; 0.0718 in [6]; 0.582 in [7]. Besides, the composite z-score in [8] was 2.08; in [9] it was 1.63; in test [10], 1.89. Moreover, the z-score in [2] was -1.52.
`CCCC1(C(=O)OC)C=C2C(=C(C)C(=O)C2C)CN1` (stereo not given): the composite z-score was -0.75 in [1]; -0.569 in test [3]; -0.119 in test [4]; 0.881 in test [5]; -0.0512 in test [6]; 0.0141 in test [7]. Also, the composite z-score in test [8] was 0.929; in test [9] it was 0.635; in test [10], -0.14. The compound further registered a z-score in test [2] of -0.442.
Take `COC(=O)C1=CC(CCCO)=CC(c2cccs2)N(Cc2cccc(OC(F)(F)F)c2)C=C1C(=O)OC` (stereo not given): the composite z-score in [1] was 0.91; in [3], 0.151; in [4], 2.05; in test [5], 0.804; in test [6], -0.0194; in test [7] it was 0.0121. Also, the composite z-score in [8] was 0.145; in test [9], 2.41; in test [10], 1.02. This compound showed a z-score in test [2] of -1.88.
